Several values for one entry are separate records, joined by “and”; a condition that tells them apart may be missing. Equal values may be shown once. Results filed as inconclusive are left out. Activity calls are given as the source filed them.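 The calls were made as follows, unless noted: active = mean z-score across replicates of 1.96 or higher in either the MELAS or the Rieske mutant cell line; inactive = the rest.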
Assays:
[1] = EMT-state selective cytotoxicity in co-culture – imaging, PC-3E GFP, TEM4-18 mCherry, primary screen (AID 1345086;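 active = compounds killing one labelled cell type while sparing the other, by normalised counts and ratio limits, not self-fluorescent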;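 as to all read-outs here: cells exposed to compound for 72 h before imaging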;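 as to red/green cell ratio (normalised): normalised mesenchymal count divided by normalised epithelial count so high means epithelial killing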); conditions: PC-3E GFP / TEM4-18 mCherry co-culture, imaging cell counts, at 1 µM; for red/green cell ratio (normalised): actives lie on both sides, counts scaled to control wells, 1 = unselective
[2] = test system: Aerobactin synthetase IucA (Klebsiella pneumoniae); assay: inhibition of K. pneumoniae IucA enzyme – biochemical, Tocris library, absorbance (AID 1345561; call rule not given here;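 also: 100% = enzyme without compound and 0% = no enzyme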); conditions: purified IucA enzyme assay, absorbance (OD) read-out; stronger effect = lower value;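 tested at 8 µM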
[3] = viability loss in pontine glioma line – cell-based, JHH-DIPG-1, MIPE4.0, CellTiter-Glo, qHTS, dose response (AID 1347062; cut-off not given, nearly all actives have AC50 up to about 27 µM;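 as to AC50: cells exposed to compound for two days before readout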); conditions: JHH-DIPG-1 viability, CellTiter-Glo ATP luminescence
[4] = viability loss in pontine glioma line – cell-based, SU-DIPG-XIII, MIPE5.0, CellTiter-Glo, qHTS, dose response (AID 1347064; cut-off not given, nearly all actives have AC50 up to about 23 µM;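 as to AC50: cells exposed to compound for 48 hours before the viability read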); conditions: CellTiter-Glo ATP luminescence
[5] = growth inhibition of DIPG cells – cell-based, MIPE4.0 library, CellTiter-Glo luminescence, qHTS (AID 1347066; cut-off not given, nearly all actives have AC50 up to about 30 µM;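 also: cells exposed to compound for 48 hours before readout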); conditions: SU-DIPG-VI viability, CellTiter-Glo ATP luminescence
[6] = growth inhibition of DIPG cells – cell-based, MIPE5.0 library, qHTS (AID 1347068; cut-off not given, nearly all actives have IC50 up to about 30 µM;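 as to IC50: cells exposed to compound for 48 hours before viability readout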); conditions: SU-DIPG-XXV viability
[7] = blockers of cellular phospholipid synthesis – cell-based, LOPAC library, screen 4, primary screen (AID 1347384; call rule not given here); conditions: animal cells, phospholipid biosynthesis inhibition screen; at 10 µM
[8] = MELAS cybrid and Rieske KO viability enhancers – cell-based, MELAS cybrids, Rieske KO mouse fibroblasts, CellTiter-Glo, primary screen (AID 1508586); conditions: low glucose;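 also: z relative to plate mean and SD of compound and empty wells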
[9] = viability loss in pontine glioma line – cell-based, SU-DIPG-XIII, MIPE4.0, CellTiter-Glo, qHTS, dose response (AID 1347061; cut-off not given, nearly all actives have AC50 up to about 37 µM;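 also: cells exposed to compound for 48 hours before readout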); conditions: CellTiter-Glo ATP luminescence
[10] = viability loss in pontine glioma line – cell-based, SU-DIPG-IV, MIPE4.0, CellTiter-Glo, qHTS, dose response (AID 1347063; cut-off not given, nearly all actives have AC50 up to about 30 µM;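 also: compound exposure lasted 48 hours before the viability readout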); conditions: CellTiter-Glo ATP luminescence
[11] = chitosan synthesis blockers in C. neoformans – flow cytometry, Cibacron Brilliant Red staining (AID 1347148; call rule not given here;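 also: compound exposure lasted three days at 37 degrees C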); conditions: Cryptococcus neoformans chitosan, stronger effect = lower value; at 10 µM unless noted
[12] = viability loss with induced miR-34 in A549 – imaging, A549 dox-inducible miR-34, nuclei and caspase counts, primary screen (AID 1347080;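 active = compounds whose cell count with miR-34 switched on is under 0.7 times the count with it off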); conditions: A549 miR-34 inducible, Hoechst nuclei count, 48 h
[13] = viability loss in pontine glioma line – cell-based, SU-DIPG-XVII, MIPE5.0, CellTiter-Glo, qHTS, dose response (AID 1347060; cut-off not given, nearly all actives have AC50 up to about 26 µM;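 as to AC50: cells exposed to compound for 48 hours before viability readout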); conditions: CellTiter-Glo ATP luminescence
[14] = viability loss in pontine glioma line – cell-based, SU-DIPG-XXV, MIPE5.0, CellTiter-Glo, qHTS, dose response (AID 1347065; cut-off not given, nearly all actives have AC50 up to about 26 µM;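 also: cells exposed to compound for 48 hours before ATP readout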); conditions: CellTiter-Glo ATP luminescence
[15] = JHH-DIPG-1 glioma cell viability, MIPE5.0 library, CellTiter-Glo luminescence, qHTS (AID 1347067; cut-off not given, nearly all actives have AC50 up to about 26 µM;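 also: cells exposed to compound for 48 hours before readout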); conditions: JHH-DIPG-1 glioma viability, CellTiter-Glo ATP luminescence
[16] = measured here: epithelial PC-3E GFP cell survival
[17] = measured here: mesenchymal TEM4-18 mCherry cell survival
[18] = MELAS cybrid survival, CellTiter-Glo 48 h, stronger effect = higher value
[19] = Rieske KO mouse fibroblast survival, CellTiter-Glo 72 h
[20] = stronger effect = lower value, cell number ratio, induced over uninduced
[21] = measured here: relative caspase fold change +Dox/-Dox
[22] = measured here: total cells with miR-34 induction, stronger effect = lower value
[23] = measured here: total cells without miR-34 induction

With `Cc1oncc1C(=O)Nc1ccc(C(F)(F)F)cc1` the red/green cell ratio (normalised) [1] was 0.74 (inactive), the normalised cell number [1, 16] was 1.34 and the normalised cell number [1, 17] was 0.99. The remaining activity [2] was 91.8% (inactive), the outcome [3] was “inactive” and the outcome [4] was “inactive”. For the same compound, the outcome [5] was “inactive”, the outcome [6] was “inactive” and the outcome [7] was “inactive”. For the same compound, the z-score [8, 18] was -0.557 (inactive) and -0.339 (inactive) and -0.166 (inactive) and the z-score [8, 19] was 0.617 and 0.893 and 0.301.
For `COc1cc(C(=O)OCCCN2CCCN(CCCOC(=O)c3cc(OC)c(OC)c(OC)c3)CC2)cc(OC)c1OC`, the red/green cell ratio (normalised) [1] was 1.21 (inactive), the normalised cell number [1, 16] was 0.76 and the normalised cell number [1, 17] was 0.92. The remaining activity [2] was 90.6% (inactive), the outcome [7] was “inactive” and the z-score [8, 18] was 0.925 (inactive) and 0.274 (inactive). The z-score [8, 19] was 0.203 and 0.937.
In the case of `CCOC(=O)C1=C[C@]2(CC)CCCN3CCc4c(n1c1ccccc41)[C@@H]32`, the red/green cell ratio (normalised) [1] was 0.75 (inactive), the normalised cell number [1, 16] was 1.28 and the normalised cell number [1, 17] was 0.96. The remaining activity [2] was 107% (inactive), the AC50 [9] was 26.4 µM (active) and the AC50 [3] was 11.8 µM (active). The AC50 [10] was 16.6 µM (active), the AC50 [5] was 26.4 µM (active) and the fold fluorescence [11] was 12.8 [at 142.7 µM] (inactive). For the same compound, the outcome [7] was “inactive”, the z-score [8, 18] was 0.416 (inactive) and 0.251 (inactive) and the z-score [8, 19] was 0.313 and -0.628.
In the case of `O=C(O)CN1C(=O)c2cccc3cccc(c23)C1=O`, the red/green cell ratio (normalised) [1] was 1.28 (inactive), the normalised cell number [1, 16] was 1 and the normalised cell number [1, 17] was 1.28. For the same compound, the remaining activity [2] was 110% (inactive), the fold change [12, 20] was 0.898 (inactive) and 0.959 (inactive) and 0.946 (inactive) and the fold change [12, 21] was 1.04 and 0.818 and 2.08. For the same compound, the cell count [12, 22] was 5450 and 8540 and 11100, the cell count [12, 23] was 6060 and 8900 and 11700 and the fold fluorescence [11] was 3.97 [at 195.9 µM] (inactive).
In the case of `c1ccc(CN(CC2=NCCN2)c2ccccc2)cc1`, the red/green cell ratio (normalised) [1] was 1.08 (inactive), the normalised cell number [1, 16] was 1.24 and the normalised cell number [1, 17] was 1.34. The remaining activity [2] was 98.2% (inactive), the z-score [8, 18] was 0.519 (inactive) and -0.255 (inactive) and -0.229 (inactive) and the z-score [8, 19] was -0.208 and -0.144 and -0.113.
For `Fc1ccc(C(c2ccc(F)cc2)N2CCN(C/C=C/c3ccccc3)CC2)cc1`, the red/green cell ratio (normalised) [1] was 1.11 (inactive), the normalised cell number [1, 16] was 0.86 and the normalised cell number [1, 17] was 0.95. For the same compound, the remaining activity [2] was 105% (inactive), the outcome [9] was “inactive” and the outcome [5] was “inactive”. For the same compound, the fold fluorescence [11] was 3.48 [at 123.6 µM] (inactive), the outcome [7] was “inactive” and the z-score [8, 18] was -1.68 (inactive) and -0.773 (inactive). The z-score [8, 19] was -0.315 and -0.0521.
In the case of `COc1ccc(CN(CCN(C)C)c2ccccn2)cc1`, the red/green cell ratio (normalised) [1] was 1.1 (inactive), the normalised cell number [1, 16] was 1.02 and the normalised cell number [1, 17] was 1.12. For the same compound, the remaining activity [2] was 118% (inactive), the outcome [7] was “inactive” and the z-score [8, 18] was 0.327 (inactive) and -0.721 (inactive). The z-score [8, 19] was 0.0359 and 0.287.
With `Cn1cnc2c1c(=O)[nH]c(=O)n2C` the red/green cell ratio (normalised) [1] was 0.94 (inactive), the normalised cell number [1, 16] was 0.96 and the normalised cell number [1, 17] was 0.9. For the same compound, the outcome [13] was “inactive”, the AC50 [9] was 23.5 µM (active) and the AC50 [3] was 23.5 µM (active). The AC50 [10] was 10.5 µM (active), the outcome [4] was “inactive” and the outcome [14] was “inactive”. The AC50 [5] was 20.9 µM (active), the outcome [15] was “inactive” and the outcome [6] was “inactive”. For the same compound, the fold change [12, 20] was 0.912 (inactive) and 0.854 (inactive) and 0.906 (inactive), the fold change [12, 21] was 0.922 and 1.4 and 3.48 and the cell count [12, 22] was 9550 and 8390 and 11600. For the same compound, the cell count [12, 23] was 10500 and 9820 and 12900, the outcome [7] was “inactive” and the z-score [8, 18] was -0.269 (inactive). The z-score [8, 19] was -0.702.
With `Cc1scc2c1N(C(=O)CN1CCN(C)CC1)c1ccccc1NC2=O` the red/green cell ratio (normalised) [1] was 1.05 (inactive), the normalised cell number [1, 16] was 0.88 and the normalised cell number [1, 17] was 0.92. The remaining activity [2] was 94.5% (inactive), the outcome [7] was “inactive” and the z-score [8, 18] was 0.644 (inactive) and 0.966 (inactive). The z-score [8, 19] was 0.467 and 0.592.
In the case of `O=C(O)c1cn(-c2ccc(F)cc2)c2cc(N3CCNCC3)c(F)cc2c1=O`, the red/green cell ratio (normalised) [1] was 0.95 (inactive) and 0.88 (inactive), the normalised cell number [1, 16] was 1.1 and 0.99 and the normalised cell number [1, 17] was 1.04 and 0.87. The outcome [13] was “inactive”, the outcome [9] was “inactive” and the outcome [3] was “inactive”. The outcome [10] was “inactive”, the outcome [4] was “inactive” and the outcome [14] was “inactive”. The outcome [5] was “inactive”, the outcome [15] was “inactive” and the outcome [6] was “inactive”. For the same compound, the fold change [12, 20] was 0.867 (inactive) and 0.86 (inactive), the fold change [12, 21] was 3.37 and 1.06 and the cell count [12, 22] was 11600 and 8760. The cell count [12, 23] was 13400 and 10200, the z-score [8, 18] was 0.702 (inactive) and 0.944 (inactive) and the z-score [8, 19] was 0.262 and 0.886.
In the case of `NS(=O)(=O)c1cc2c(cc1Cl)NC(C1CC3C=CC1C3)NS2(=O)=O` (stereo not drawn), the red/green cell ratio (normalised) [1] was 1.29 (inactive), the normalised cell number [1, 16] was 0.95 and the normalised cell number [1, 17] was 1.23. The remaining activity [2] was 94.1% (inactive), the fold change [12, 20] was 0.998 (inactive) and 0.957 (inactive) and 0.847 (inactive) and the fold change [12, 21] was 1.34 and 0.752 and 2.93. For the same compound, the cell count [12, 22] was 9070 and 9210 and 11400, the cell count [12, 23] was 9090 and 9620 and 13400 and the outcome [7] was “inactive”.
With `COc1ccc(CCN(C)CCCC(C#N)(c2ccc(OC)c(OC)c2)C(C)C)cc1OC` (stereo not drawn) the red/green cell ratio (normalised) [1] was 1.29 (inactive), the normalised cell number [1, 16] was 1.17 and the normalised cell number [1, 17] was 1.52. The outcome [13] was “inactive”, the outcome [9] was “inactive” and the outcome [3] was “inactive”. For the same compound, the outcome [10] was “inactive”, the outcome [4] was “inactive” and the outcome [14] was “inactive”. For the same compound, the outcome [5] was “inactive”, the outcome [15] was “inactive” and the outcome [6] was “inactive”. The outcome [7] was “inactive”, the z-score [8, 18] was -1.23 (inactive) and 0.18 (inactive) and -0.391 (inactive) and the z-score [8, 19] was -2.03 and 0.282 and -0.248.
For `CN(C)c1ccc(C(=C2C=CC(=[N+](C)C)C=C2)c2ccc(N(C)C)cc2)cc1`, the red/green cell ratio (normalised) [1] was 3.62 (active), the normalised cell number [1, 16] was 0.14 and the normalised cell number [1, 17] was 0.5. The AC50 [13] was 1.48 µM (active), the AC50 [9] was 2.96 µM (active) and the AC50 [3] was 0.235 µM (active). For the same compound, the AC50 [10] was 0.148 µM (active), the AC50 [4] was 1.48 µM (active) and the AC50 [14] was 0.833 µM (active). For the same compound, the AC50 [5] was 0.372 µM (active), the AC50 [15] was 1.86 µM (active) and the IC50 [6] was 2.63 µM (active). The fold change [12, 20] was 0.999 (inactive) and 0.737 (inactive), the fold change [12, 21] was 0.9 and 1.26 and the cell count [12, 22] was 1530 and 788. For the same compound, the cell count [12, 23] was 1530 and 1070, the z-score [8, 18] was 3.09 (active) and the z-score [8, 19] was -2.82.

Source: PubChem BioAssay
